Inconclusive results are not listed. The source made the active and inactive calls. Unless noted, calls follow the shape of the dose curve; as a rule, active = well fitted curve in the direction sought with a large enough effect in the repeat runs; inconclusive = weak or mixed curves; inactive = no such curve, though single readings can be large; an effect the other way counts as inactive or inconclusive.
Key:
[1] = qHTS assay to test for compound auto fluorescence at 535 nm (green) in HEK293 cells (AID 720680)
[2] = qHTS assay to test for compound auto fluorescence at 460 nm (blue) in HEK293 cell free culture (AID 720681)
Method in brief: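 Compounds were added to cell-free DMEM with 10% FBS and fluorescence read directly. The blue channel used 405 nm excitation and 460 nm emission, with triamterene as the reference fluorophore.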

[3] = qHTS assay to test for compound auto fluorescence at 535 nm (green) in HEK293 cell free culture (AID 720682)
Method in brief: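 Read-out: 485/535 nm fluorescence intensity, calibrated against fluorescein. Medium only (DMEM + 10% FBS, no cells); test compound or DMSO vehicle added by pintool before plate reading.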

[4] = qHTS assay to test for compound auto fluorescence at 590 nm (red) in HEK293 cell free culture (AID 720683)
Method in brief: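 Cell-free wells of DMEM with 10% FBS received compound, and intrinsic fluorescence was read at excitation/emission 540/590 nm. Values expressed as equivalence to Rose Bengal sodium.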

[5] = qHTS assay to test for compound auto fluorescence at 590 nm (red) in HepG2 cell free culture (AID 720684)
Method in brief: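 Rose Bengal sodium served as the reference for red signal. Test compounds were dispensed into serum-containing MEM (10% FBS) without cells, and plates were read at 540/590 nm.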

[6] = qHTS assay to test for compound auto fluorescence at 460 nm (blue) in HepG2 cell free culture (AID 720685)
Method in brief: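 Cell-free plates of MEM plus 10% FBS received 23 nL compound or DMSO vehicle; blue-channel (405/460 nm) intensity scored against triamterene as reference fluorophore.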

[7] = qHTS assay to test for compound auto fluorescence at 535 nm (green) in HepG2 cell free culture (AID 720686)
[8] = qHTS assay to test for compound auto fluorescence at 460 nm (blue) in HepG2 cells (AID 720687)
Method in brief: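 HepG2 cells in MEM with 10% FBS, attached overnight at 37 C, were exposed to compound or DMSO for 1 hr at 37 C, 5% CO2. Blue fluorescence was read at 405/460 nm, with triamterene as reference fluorophore.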

[9] = qHTS assay to identify small molecule antagonists of the glucocorticoid receptor (GR) signaling pathway - cell viability counter screen (AID 720693); also: nearly all actives have a fitted effect of over 55% in size
[10] = qHTS assay for identifying genotoxic compounds that show differential cytotoxicity against isogenic chicken DT40 cell lines with known DNA damage response pathways - wild type cell line (AID 743012); also: nearly all actives have a fitted effect of over 60% in size
Method in brief: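 Viability by ATP luminescence (CellTiter-Glo, 30 min RT) after 40 h compound treatment at 37 C/5% CO2, using 300 parental DNA repair-proficient DT40 cells per well.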

[11] = qHTS assay for identifying genotoxic compounds that show differential cytotoxicity against isogenic chicken DT40 cell lines with known DNA damage response pathways - Rev3 mutant cell line (AID 743014); also: nearly all actives have a fitted effect of over 55% in size
[12] = qHTS assay for identifying genotoxic compounds that show differential cytotoxicity against isogenic chicken DT40 cell lines with known DNA damage response pathways - Rad54/Ku70 mutant cell line (AID 743015); also: nearly all actives have a fitted effect of over 60% in size
[13] = qHTS assay to identify small molecule antagonists of the androgen receptor (AR) signaling pathway - cell viability counter screen (AID 743033; also: nearly all actives have a fitted effect of over 45% in size)
[14] = biological target: Glucocorticoid receptor (Homo sapiens) (UniProt P04150); assay: qHTS assay to identify small molecule antagonists of the glucocorticoid receptor (GR) signaling pathway (AID 720692; active = well fitted inhibition curve with a large enough effect in the signal ratio in the repeat runs, not every such curve was filed as active; the % refers to the signal ratio)
Glucocorticoid receptor (Homo sapiens), sequence (P04150 whole entry, looked up): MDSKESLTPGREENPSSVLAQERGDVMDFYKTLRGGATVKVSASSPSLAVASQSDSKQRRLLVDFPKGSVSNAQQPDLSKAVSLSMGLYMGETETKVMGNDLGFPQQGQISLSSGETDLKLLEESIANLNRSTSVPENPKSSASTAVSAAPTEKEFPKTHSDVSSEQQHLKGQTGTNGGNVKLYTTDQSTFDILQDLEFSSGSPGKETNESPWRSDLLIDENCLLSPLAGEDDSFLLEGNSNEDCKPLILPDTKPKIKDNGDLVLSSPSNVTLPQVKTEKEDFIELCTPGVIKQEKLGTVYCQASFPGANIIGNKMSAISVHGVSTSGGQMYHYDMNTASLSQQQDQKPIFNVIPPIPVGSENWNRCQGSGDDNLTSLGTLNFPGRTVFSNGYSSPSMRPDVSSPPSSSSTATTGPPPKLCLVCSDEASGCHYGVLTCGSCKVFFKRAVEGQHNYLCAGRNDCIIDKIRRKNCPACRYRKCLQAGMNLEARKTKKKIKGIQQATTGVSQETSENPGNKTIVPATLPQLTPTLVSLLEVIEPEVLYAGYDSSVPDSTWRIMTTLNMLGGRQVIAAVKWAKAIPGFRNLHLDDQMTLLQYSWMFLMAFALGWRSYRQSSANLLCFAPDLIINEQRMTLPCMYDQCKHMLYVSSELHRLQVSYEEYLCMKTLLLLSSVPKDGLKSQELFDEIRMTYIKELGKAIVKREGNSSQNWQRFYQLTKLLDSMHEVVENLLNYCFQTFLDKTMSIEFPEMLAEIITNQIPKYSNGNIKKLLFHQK
Method in brief: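 Inhibition of dexamethasone-driven (5 nM final) beta-lactamase expression was measured in GRE-reporter HeLa cells over 18 h at 37C. Fluorescence was read after 2 h with the B/G FRET substrate at room temperature.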

[15] = qHTS assay to identify small molecule antagonists of the androgen receptor (AR) signaling pathway using the MDA cell line - cell viability counter screen (AID 743041; also: nearly all actives have a fitted effect of over 45% in size)
Method in brief: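 Cytotoxicity counter screen: MDA-kb2 AR-luc cells, compound + R1881, 16 h, 37C, 0% CO2; CellTiter-Fluor added at 15.5 h, fluorescence read after 30 min.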

[16] = biological target: Androgen receptor (Homo sapiens) (UniProt P10275); assay: qHTS assay to identify small molecule antagonists of the androgen receptor (AR) signaling pathway (AID 743035; active = well fitted inhibition curve with a large enough effect in the signal ratio in the repeat runs, not every such curve was filed as active; the % refers to the signal ratio)
Androgen receptor (Homo sapiens), sequence (P10275 whole entry, looked up): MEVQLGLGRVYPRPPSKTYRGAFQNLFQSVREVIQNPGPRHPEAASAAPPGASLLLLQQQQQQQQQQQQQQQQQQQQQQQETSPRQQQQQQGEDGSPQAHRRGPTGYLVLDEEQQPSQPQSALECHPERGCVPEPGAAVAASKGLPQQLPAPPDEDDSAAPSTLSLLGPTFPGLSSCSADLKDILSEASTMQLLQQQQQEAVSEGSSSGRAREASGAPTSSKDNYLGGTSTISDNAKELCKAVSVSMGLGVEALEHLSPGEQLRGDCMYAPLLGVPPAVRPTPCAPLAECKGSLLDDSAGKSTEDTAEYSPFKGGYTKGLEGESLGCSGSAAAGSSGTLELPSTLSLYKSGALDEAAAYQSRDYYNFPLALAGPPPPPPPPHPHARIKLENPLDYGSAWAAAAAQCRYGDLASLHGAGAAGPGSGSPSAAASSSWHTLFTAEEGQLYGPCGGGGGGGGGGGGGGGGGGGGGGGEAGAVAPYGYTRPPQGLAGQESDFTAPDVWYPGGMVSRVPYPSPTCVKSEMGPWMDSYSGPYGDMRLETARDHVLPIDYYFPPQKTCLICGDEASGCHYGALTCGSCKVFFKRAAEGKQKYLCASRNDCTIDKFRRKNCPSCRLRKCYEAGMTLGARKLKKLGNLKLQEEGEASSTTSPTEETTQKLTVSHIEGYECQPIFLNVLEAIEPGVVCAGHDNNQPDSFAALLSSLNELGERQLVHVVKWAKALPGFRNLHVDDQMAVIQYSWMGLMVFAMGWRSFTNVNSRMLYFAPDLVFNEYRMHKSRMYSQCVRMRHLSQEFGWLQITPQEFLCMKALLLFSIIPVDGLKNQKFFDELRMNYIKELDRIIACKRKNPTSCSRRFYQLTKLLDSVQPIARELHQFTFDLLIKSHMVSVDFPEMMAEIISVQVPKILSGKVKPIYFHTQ
Method in brief: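 Antagonist mode: AR-bla HEK293 cells co-treated with test compounds and agonist R1881 for 16 h at 37C, 5% CO2. Beta-lactamase activity read as FRET fluorescence after 2 h room-temperature substrate loading.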

[17] = biological target: Androgen receptor (Homo sapiens) (UniProt P10275); assay: qHTS assay to identify small molecule agonists of the androgen receptor (AR) signaling pathway (AID 743036; active = well fitted activation curve with a large enough effect in the signal ratio in the repeat runs, with a control signal flat, not every such curve was filed as active; the % refers to the signal ratio)
Method in brief: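 HEK293 cells stably carrying a UAS-driven beta-lactamase reporter (GeneBLAzer AR-UAS-bla-GripTite) were plated at 2,000 cells/well, rested 4 h at 37C, then exposed to compounds in DMSO for 16 h. LiveBLAzer B/G FRET substrate was added for 2 h at room temperature; fluorescence read.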

[18] = biological target: Androgen receptor (Homo sapiens) (UniProt P10275); assay: qHTS assay to identify small molecule agonists of the androgen receptor (AR) signaling pathway using the MDA cell line (AID 743040; also: nearly all actives have a fitted effect of over 20% in size)
Method in brief: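 Luciferase read-out, ONE-Glo, 30 min RT. Cells: MDA-kb2 AR-luc, MMTV promoter with AR and GR response elements. Compound exposure 16 h, 37C, 0% CO2, after 5 h pre-incubation. qHTS agonist mode.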

[19] = biological target: Androgen receptor (Homo sapiens) (UniProt P10275); assay: qHTS assay to identify small molecule antagonists of the androgen receptor (AR) signaling pathway using the MDA cell line (AID 743042; also: nearly all actives have a fitted effect of over 55% in size)
Method in brief: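 MDA-kb2 breast carcinoma cells carrying MMTV-luciferase (AR/GR responsive) were co-treated with compounds and the agonist R1881 for 16 h at 37C. Inhibition read as ONE-Glo luminescence; CellTiter-Fluor fluorescence measured in parallel for cytotoxicity.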

[20] = biological target: Glucocorticoid receptor (Homo sapiens) (UniProt P04150); assay: qHTS assay to identify small molecule agonists of the glucocorticoid receptor (GR) signaling pathway (AID 720691; active = well fitted activation curve with a large enough effect in the signal ratio in the repeat runs, not every such curve was filed as active; the % refers to the signal ratio)
Method in brief: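 Agonist-mode qHTS in HeLa cells stably expressing a glucocorticoid-response-element beta-lactamase reporter. Fluorescence intensity read with FRET substrate (2 h, room temperature) after 18 h compound treatment at 37 C.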
% is scaled to controls: 0 for no effect and ±100 for the full control effect.

CN1[C@@H]2CC[C@H]1CC(OC(=O)C(O)c1ccccc1)C2 (stereo not given in full)
inactive: outcome [1] | outcome [2] | outcome [3] | outcome [4] | outcome [5] | outcome [6] | outcome [7] | outcome [8] | outcome [9] | Potency [10] | Potency [11] | Potency [12] | outcome [13]

Clc1cc(Cl)cc(Cl)c1
inactive: outcome [1] | outcome [2] | outcome [3] | outcome [4] | outcome [5] | outcome [6] | outcome [7] | outcome [8] | Potency [14] | outcome [9] | Potency [11] | Potency [12] | outcome [13] | Potency [15]

CC1OC1C1CCC2(C)OC2C1 (stereo not given)
inactive: outcome [1] | outcome [2] | outcome [3] | outcome [4] | outcome [5] | outcome [6] | outcome [7] | outcome [8] | Potency [14] | outcome [9] | Potency [10] | Potency [12] | outcome [13]

C[N+]1(C)[C@@H]2CC(OC(=O)[C@H](CO)c3ccccc3)C[C@H]1[C@@H]1O[C@@H]12 (stereo not given in full)
inactive: outcome [1] | outcome [2] | outcome [3] | outcome [4] | outcome [5] | outcome [6] | outcome [7] | outcome [8] | Potency [14] | outcome [9] | Potency [10] | Potency [11] | Potency [12] | Potency [15]

CCN(Cc1ccccc1)c1ccccc1
inactive: outcome [1] | outcome [2] | outcome [3] | outcome [4] | outcome [5] | outcome [6] | outcome [7] | outcome [8] | outcome [9] | Potency [10] | Potency [12] | outcome [13] | Potency [16] | outcome [17] | Potency [18] | outcome [19]

[Ca+2]
inactive: outcome [1] | outcome [2] | outcome [3] | outcome [4] | outcome [5] | outcome [6] | outcome [7] | outcome [8] | Potency [20] | outcome [9] | Potency [15]

CO[Si](C)(OC)c1ccccc1
inactive: outcome [1] | outcome [2] | outcome [3] | outcome [4] | outcome [5] | outcome [6] | outcome [7] | outcome [8] | Potency [20] | outcome [9] | Potency [11] | Potency [12] | outcome [13] | Potency [15]

COc1ccnc(CS(=O)c2nc3cc(OC(F)F)ccc3[nH]2)c1OC (stereo not given)
inactive: outcome [1] | outcome [2] | outcome [3] | outcome [4] | outcome [5] | outcome [6] | outcome [7] | outcome [8] | Potency [14] | outcome [9] | Potency [11] | Potency [12] | outcome [13] | Potency [15]

CC1CCC(CO)CC1 (stereo not given)
inactive: outcome [1] | outcome [2] | outcome [3] | outcome [4] | outcome [5] | outcome [6] | outcome [7] | outcome [8] | Potency [20] | outcome [9] | Potency [10] | Potency [12] | outcome [13] | Potency [16] | Potency [18] | Potency [15] | outcome [19]

O=C(O)CNC(=O)c1ccccc1
inactive: outcome [1] | outcome [2] | outcome [3] | outcome [4] | outcome [5] | outcome [6] | outcome [7] | outcome [8] | Potency [20] | outcome [9] | Potency [10] | Potency [11] | Potency [12] | Potency [15]

CCCCOCCOC(=O)CCCCCCCCC(=O)OCCOCCCC
inactive: outcome [1] | outcome [2] | outcome [3] | outcome [4] | outcome [5] | outcome [6] | outcome [7] | outcome [8] | outcome [9] | Potency [10] | Potency [11] | Potency [12] | outcome [13] | Potency [15]

CC(CC=O)CC(C)(C)C (stereo not given)
inactive: outcome [1] | outcome [2] | outcome [3] | outcome [4] | outcome [5] | outcome [6] | outcome [7] | outcome [8] | outcome [9] | Potency [10] | Potency [12] | outcome [13] | Potency [15]

CC(COc1ccccc1)NN (stereo not given)
inactive: outcome [1] | outcome [2] | outcome [3] | outcome [4] | outcome [5] | outcome [6] | outcome [7] | outcome [8] | Potency [14] | outcome [9] | Potency [10] | Potency [11] | Potency [12] | outcome [13]

CCCCCCC#CC(=O)OC
inactive: outcome [1] | outcome [2] | outcome [3] | outcome [4] | outcome [5] | outcome [6] | outcome [7] | outcome [8] | outcome [9] | Potency [10] | Potency [11] | Potency [12] | outcome [13] | Potency [15]

O=S(=O)(O)c1cc(O)c(O)c(S(=O)(=O)O)c1
inactive: outcome [1] | outcome [2] | outcome [3] | outcome [4] | outcome [5] | outcome [6] | outcome [7] | outcome [8] | outcome [9] | Potency [10] | Potency [11] | Potency [16] | outcome [17] | Potency [18] | Potency [15] | outcome [19]

Cc1ccnc(NS(=O)(=O)c2ccc(N)cc2)n1
inactive: fluorescence, % of fluorescein [1] -0.0062% [at 18.6 µM] | fluorescence, % of fluorescent control [2] -0.0731% [at 18.6 µM] | activity change [3] 0.0378% [at 18.6 µM] | fluorescence, % of fluorescent control [4] -0.145% [at 18.6 µM] | fluorescence, % of Rose Bengal [5] 0.0665% [at 18.6 µM] | fluorescence, % of fluorescent control [6] 0.0941% [at 18.6 µM] | fluorescence, % of fluorescein control [7] 0.0314% [at 18.6 µM] | fluorescence, % of fluorescent control [8] -0.0164% [at 18.6 µM] | Potency [14] | outcome [9] | Potency [10] | Potency [12] | outcome [13] | Potency [15]

CCN(CC#N)c1cccc(C)c1
inactive: outcome [1] | outcome [2] | outcome [3] | outcome [4] | outcome [5] | outcome [6] | outcome [7] | outcome [8] | outcome [9] | Potency [10] | Potency [11] | Potency [12] | Potency [15]

CCCCCCCC1CCCC1=O (stereo not given)
inactive: outcome [1] | outcome [2] | outcome [3] | outcome [4] | outcome [5] | outcome [6] | outcome [7] | outcome [8] | outcome [9] | Potency [10] | Potency [11] | outcome [13] | Potency [16] | outcome [17] | Potency [18] | Potency [15] | outcome [19]

— PubChem BioAssay (Tox21)
